# Among all 16,000 compounds or so, about 5,700 (36%) were called active. Another 24% or so got no clear call; they are omitted. Some of the results follow. A number with no mark means an inactive call. The call rests on the fitted dose curve; in most records, active means well fitted curve in the direction sought with a large enough effect; inconclusive means small, poorly fitted or top-dose-only effect, or effect the other way; inactive means no such curve, though single readings can be large or run the other way.
# Target: Cytochrome P450 1A2 (Homo sapiens) (UniProt P05177)
# Assay: Cytochrome panel assay with activity outcomes
# Settings: recombinant CYP, pro-luciferin dealkylation, luminescence, p450-cyp1a2; series mostly up to 57.1 µM; activity, negative = inhibition: at the top concentration
# On the % scale 0 is the no-effect control and ±100 the full control effect.
# Chain of Cytochrome P450 1A2 (Homo sapiens) (P05177 whole entry, looked up): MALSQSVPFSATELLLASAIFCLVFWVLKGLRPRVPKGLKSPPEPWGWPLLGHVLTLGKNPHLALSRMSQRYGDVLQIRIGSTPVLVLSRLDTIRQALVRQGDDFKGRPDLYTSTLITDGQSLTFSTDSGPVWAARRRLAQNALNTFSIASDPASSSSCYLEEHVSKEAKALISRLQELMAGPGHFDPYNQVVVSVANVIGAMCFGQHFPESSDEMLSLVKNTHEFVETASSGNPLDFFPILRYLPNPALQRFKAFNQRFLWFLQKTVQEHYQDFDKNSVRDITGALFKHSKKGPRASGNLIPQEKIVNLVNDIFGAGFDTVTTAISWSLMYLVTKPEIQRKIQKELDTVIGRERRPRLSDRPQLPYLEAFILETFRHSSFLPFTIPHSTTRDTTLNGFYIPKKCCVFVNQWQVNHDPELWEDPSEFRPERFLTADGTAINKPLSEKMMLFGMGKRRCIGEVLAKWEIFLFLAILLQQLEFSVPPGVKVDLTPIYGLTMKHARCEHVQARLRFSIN
Compound,"activity, negative = inhibition",AC50
O=C(OCCCN1CCCCC1)c1ccc(O)cc1,-21.1% [at 11.4 µM],
CN(C)c1ccc(N=Cc2nc(-c3ccccc3)oc2O)cc1,,0.398 µM (active)
CC(C)CN(CC(C)C)C1=N/C(=C\c2ccco2)C(=O)N1c1ccccc1,-23.4%,
CC(=O)NC1(c2ccc(F)cc2)CCN(C(=O)Nc2ccc(F)cc2F)CC1,-6.47%,
COc1ccc(C(=O)c2c[nH]c(C(=O)NCc3cccs3)c2)cc1,-8.62%,
Cc1sc(N)c(C(=O)c2cccc(C(F)(F)F)c2)c1C,,15.8 µM (active)
CCCOc1ccccc1-c1nc2n[nH]nc2c(=O)[nH]1,,3.98 µM (active)
Cc1nc(-c2cccnc2)sc1C(=O)Nc1ccc(Cl)cc1,,2.51 µM (active)
Cc1oc(-c2ccccc2F)nc1CS(=O)(=O)CC(=O)NCCCN(C)C1CCCCC1,-6.41%,
O=C1[C@H]2[C@H]3[C@H](O)[C@H](O)C/C(=N/OC[C@@H](O)COCc4ccco4)[C@H]3CC[C@@H]2C(=O)N1C[C@@H]1CCCO1,-17.3% [at 11.4 µM],
N#CCCn1c(=O)c(-c2ccc(Cl)cc2)nc2cnc(N3CCOCC3)nc21,,15.8 µM (active)
C=CC[N+]1(CC#CCOC(c2ccccc2)c2ccccc2)CCOCC1,-6.25%,
Fc1ccc(-c2cn3cc(C(F)(F)F)cc(Cl)c3n2)cc1,,0.891 µM (active)
CC(=O)N(C)c1nnc(-c2cnccn2)s1,,6.31 µM (active)
Fc1ccc(C2CC(c3ccco3)=NN2c2ccccc2)cc1 (stereo not drawn),,1.12 µM (active)
CCC(C#CCN1CCCCC1)(CC)OCCC#N,-28.1%,
CCCC[C@@H]1C[C@H]1C(NC(=O)c1ccccc1)c1ccccc1 (stereo partly drawn),,2.51 µM (active)
O=C(c1ccco1)N1CCC2(CC1)CCN(c1ccc(-c3ccccc3)cc1)CC2,-28.9%,
CC(=O)OC[C@@H]1O[C@H](C/C=N\O[C@@H](C)CN2CCCc3nc(C)c(C)cc32)C=C[C@@H]1OC(C)=O,-4.85% [at 11.4 µM],
O=C(Nc1ccccc1)N1CCCC(c2nc(-c3ccc(F)cc3)no2)C1 (stereo not drawn),,25.1 µM (active)
COc1ncc2nc(-c3cccs3)c(=O)n(CCc3ccccc3)c2n1,,1.26 µM (active)
Cc1cnc(CNc2ccnc(-c3cccc(C#N)c3)n2)cn1,,1.26 µM (active)
CC1(C)[C@@H]2CC[C@]1(CC(=O)O)[C@H](Cl)C2,-14.2% [at 11.4 µM],
Cc1ccc(NC(=O)c2cccc(N(C)C)c2)cc1NC(=O)c1ccc(O)cc1,,1.26 µM (active)

Compound,"activity, negative = inhibition",AC50
COc1ccc(Oc2ncc3ncc(=O)n(C4CC4)c3n2)cc1,,5.01 µM (active)
O=C(N/N=C/c1ccc2c(c1)OCO2)/C(=C/c1ccc2c(c1)OCO2)NC(=O)c1ccccc1,-28.9%,
O=C(O)CSc1sc(=S)sc1SCC(=O)O,,12.6 µM (active)
O=C(Nc1ccc(-n2nncc2-c2ccco2)cc1)c1cc2ccccc2oc1=O,-14.2%,
Cc1ccc(S(=O)(=O)Oc2cc(N)c3c(n2)CCC3)cc1,-19.4% [at 2.29 µM],
COc1cccc(NC(=O)CSc2nnc(CN3CCOCC3)n2C)c1,-3.9%,
CCOC(=O)CCCNC(=O)CCCNC(=O)C(c1ccccc1)c1ccccc1,-14.8%,
CN(C)c1ncc2ncc(=O)n(C)c2n1,,6.31 µM (active)
CC(C)NC(=O)N1CCCC2(CCN(C(=O)c3cccn3C)CC2)C1,-12.4%,
CN(C)c1cc[n+](CC(=O)Nc2cc(C(F)(F)F)ccc2Cl)cc1,-18.9%,
O=C(C(Cc1ccccc1)N1C(=O)C2C3CCC(C3)C2C1=O)N1CCCCC1 (stereo not drawn),10.3%,
Cc1cccc(Nc2cc(Cl)nc(SCC(=O)O)n2)c1C,0.128%,
CN1[C@@H]2CC[C@H]1CC(OC(=O)c1c[nH]c3ccccc13)C2 (stereo partly drawn),0.351%,
Cc1ccc(C(c2ccc(C)o2)c2cccc([N+](=O)[O-])c2O)o1,,11.2 µM (active)
O=C(O)CC[C@]1(C(=O)O)CCC(=O)c2ccccc21,-9.13% [at 11.4 µM],
CC(=O)NCCNc1ncnc2ccc(-c3ccccc3C(F)(F)F)cc12,,10 µM (active)
COc1ccc(S(=O)(=O)N2CCC(C(=O)NCC3CCCO3)CC2)cc1C (stereo not drawn),11.5%,
COc1ccccc1-c1ccc2ncnc(NCCNC(C)=O)c2c1,,5.01 µM (active)
Cn1cccc1C(=O)N1CCC[C@@]2(CCN(c3ccccc3)C2)C1,,12.6 µM (active)
COC(=O)c1c(NC(=O)Cn2cc([N+](=O)[O-])cn2)sc2c1CCC2,,1.26 µM (active)
CN=C1S/C(=C\c2ccc(Sc3ccc(Cl)cc3)o2)C(=O)N1C,,3.55 µM (active)
C[C@@H](CCCCC(=O)Nc1ccc(C(F)(F)F)cc1)NCCc1cnc[nH]1,-20.5%,
CC1(C)OC[C@@H]2O[C@H](n3cnc4c(N)nc(Cl)nc43)[C@@H](OS(C)(=O)=O)[C@@H]2O1,-14.5% [at 2.29 µM],
CCCN1C(=O)/C(=C/c2ccc(C)s2)SC1=Nc1ccc(OC)cc1,,11.2 µM (active)

# — PubChem BioAssay AID1851 (National Center for Advancing Translational Sciences (NCATS), 2009)
